Experimental findings from PubChem BioAssay (NCI) are described below.

About 83,000 compounds went through this panel and 20% of them were active in at least one assay; those are over-represented in the sample as a whole.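 Interpretation: 100, growth as untreated; towards 0, rising growth inhibition; 0, no net growth; 0 to -100, cell death. Compounds scoring below 10 were considered active.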 A number with no mark means an inactive call. The source made the active and inactive calls.

Assay in all cases: NCI-60 one-dose screen, 48 h (100 = growth as untreated, 0 = no growth, -100 = all killed)
One assay relates to NCI-H23 lung. The conditions noted are these: 10 µM unless noted.
In another assay the test system is NCI-H226 lung. The conditions noted are these: 10 µM unless noted.
A further assay has as its system NCI-H322M lung. The conditions noted are these: 10 µM unless noted.
The subject of the next assay is HOP-62 NSCLC. The conditions noted are these: 10 µM unless noted.
The next assay has as its system NCI-H460 lung. The conditions noted are these: 10 µM unless noted.
The next assay has as its system HOP-92 NSCLC. The conditions noted are these: 10 µM unless noted.
The subject of the next assay is NCI-H522 lung. Particulars: 10 µM unless noted.
For the next assay, the system named is 786-0 renal. The conditions noted are these: 10 µM unless noted.
In the next assay the test system is COLO 205 colon. Particulars: 10 µM unless noted.
The test system of the next assay is DU-145 prostate. The conditions noted are these: 10 µM unless noted.
The next assay relates to K-562 leukemia. The conditions noted are these: 10 µM unless noted.
A further assay relates to MALME-3M melanoma. Particulars: 10 µM unless noted.
In the next assay the test system is MDA-MB-231 breast. Particulars: 10 µM unless noted.
Another assay relates to RXF 393 renal. Particulars: 10 µM unless noted.
Another assay relates to SF-268 CNS. The conditions noted are these: 10 µM unless noted.
The test system of the next assay is SF-295 CNS. Particulars: 10 µM unless noted.
The next assay concerns SF-539 CNS. Particulars: 10 µM unless noted.
Another assay relates to UACC-257 melanoma. The conditions noted are these: 10 µM.
The next assay concerns M14 melanoma. Particulars: 10 µM unless noted.
The test system of another assay is A549/ATCC NSCLC. Particulars: 10 µM unless noted.

As for `Cc1cc(NS(=O)(=O)c2ccc(-c3cnc(C4CC4)o3)cc2)ccc1I`, the growth is 37.7% in the assay with NCI-H23 lung; 57.8% in the assay with NCI-H226 lung; 45.8% in the assay on NCI-H322M lung; 43.8% with HOP-62 NSCLC; 22.2% with NCI-H460 lung; 62.4% in the assay with HOP-92 NSCLC. The growth in the assay on NCI-H522 lung is 30.6%; in the assay with 786-0 renal, 46.3%; in the assay with COLO 205 colon, 22.9%; in the assay with DU-145 prostate, 26%; in the assay with K-562 leukemia, 11.6%; in the assay on MALME-3M melanoma, 48.8%. The growth in the assay on MDA-MB-231 breast was 40.9%; with RXF 393 renal, 10.8%; in the assay with SF-268 CNS, 65.1%; in the assay with SF-295 CNS, -2.36% (active); in the assay with SF-539 CNS, 11.5%; in the assay with UACC-257 melanoma it was 66.8%. In the assay on M14 melanoma, the growth was 24.6%.
For the compound `O=C1/C(=C/c2ccccc2[N+](=O)[O-])Oc2ccc(O)cc21`, the growth with NCI-H23 lung was 43.7%; in the assay with NCI-H226 lung, 78.6%; with NCI-H322M lung, 79.8%; in the assay with HOP-62 NSCLC, 78.3%; with NCI-H460 lung, 72.3%; in the assay on HOP-92 NSCLC, 80%. For the same compound, the growth in the assay with NCI-H522 lung is -5.14% (active); in the assay with 786-0 renal it was 46.3%; in the assay with COLO 205 colon, 20.2%; in the assay with DU-145 prostate, 29.8%; in the assay on K-562 leukemia, 4.21% (active); with MALME-3M melanoma, 47.8%. In addition, the growth in the assay with MDA-MB-231 breast was 30.2%; in the assay on RXF 393 renal it was 12.3%; with SF-268 CNS, 78.5%; in the assay with SF-295 CNS, 88.9%; in the assay with SF-539 CNS, 15.2%; in the assay on UACC-257 melanoma, 60.3%. For the same compound, the growth in the assay on M14 melanoma was 54.9%.
For the compound `Cc1nn(-c2ccccc2)cc1/C=N/Nc1nc(Nc2ccccc2)nc(Nc2ccc(S(N)(=O)=O)cc2)n1`, the growth was -14.9% (active) with NCI-H23 lung; -59.2% (active) in the assay on NCI-H226 lung; 9.11% (active) in the assay with NCI-H322M lung; 9.43% (active) in the assay with HOP-62 NSCLC; -35.9% (active) in the assay on NCI-H460 lung; -13% (active) with HOP-92 NSCLC. For the same compound, the growth is 0.777% (active) in the assay on NCI-H522 lung; -47.6% (active) in the assay with 786-0 renal; -22% (active) in the assay with COLO 205 colon; 9.14% (active) in the assay on DU-145 prostate; 9.56% (active) with K-562 leukemia; -25.6% (active) with MALME-3M melanoma. Moreover, the growth in the assay with MDA-MB-231 breast is -20.8% (active); with RXF 393 renal it was -20.4% (active); with SF-268 CNS, -7.97% (active); with SF-295 CNS it was 10.7%; in the assay on SF-539 CNS, -71.1% (active); in the assay on UACC-257 melanoma, 55.3%.
On to `COc1ccc([C@@H]2[C@@H](O)C(=O)N2c2cc(OC)c(OC)c(OC)c2)cc1Cl`, for which the growth with NCI-H23 lung is 28%; with NCI-H226 lung, 33.3%; in the assay with NCI-H322M lung, 44.8%; in the assay with HOP-62 NSCLC, 24.5%; with NCI-H460 lung, 2.22% (active); in the assay on HOP-92 NSCLC it was -2.92% (active). Moreover, the growth in the assay on NCI-H522 lung was -8.73% (active); in the assay with A549/ATCC NSCLC it was 22.2%; in the assay with 786-0 renal, 18.9%; with COLO 205 colon, -81.1% (active); in the assay with DU-145 prostate, 15.2%; with MALME-3M melanoma, 64.3%. Further, the growth was 26% in the assay with MDA-MB-231 breast; 26% in the assay on RXF 393 renal; 44% in the assay on SF-268 CNS; 9.68% (active) in the assay on SF-295 CNS; -12.4% (active) with SF-539 CNS; 13.4% in the assay on M14 melanoma.
Take `CCCCCCNC(=O)Oc1ccc(/C(=C(\C)c2ccc(Cl)cc2)c2ccc(OCCN(C)C)cc2)cc1`: the growth in the assay with NCI-H23 lung was 76.3%; with NCI-H226 lung, 101%; in the assay on NCI-H322M lung, 78.1%; in the assay on HOP-62 NSCLC, 75.5%; with NCI-H460 lung it was 6.53% (active); with HOP-92 NSCLC it was 38.4%. In addition, the growth with NCI-H522 lung was 83.5%; with 786-0 renal it was 39.8%; in the assay with COLO 205 colon it was 11.6%; with DU-145 prostate, 83.4%; with K-562 leukemia it was 4.21% (active); with MALME-3M melanoma, -33.7% (active). In addition, the growth is 58.5% with MDA-MB-231 breast; 46% in the assay on RXF 393 renal; 65.4% in the assay with SF-268 CNS; 84.8% in the assay on SF-295 CNS; 42% with SF-539 CNS; 18.9% in the assay on UACC-257 melanoma. In the assay on M14 melanoma, the growth is 3.61% (active).
On to `COc1ccc([C@@H]2[C@@H](O)C(=O)N2c2cc(OC)c(OC)c(OC)c2)cc1`, for which the growth was 25.6% in the assay on NCI-H23 lung; -7.75% (active) in the assay on NCI-H226 lung; 43.1% in the assay with NCI-H322M lung; 22.7% in the assay with HOP-62 NSCLC; 3.07% (active) in the assay on NCI-H460 lung; -1.78% (active) with HOP-92 NSCLC. In addition, the growth was -21.2% (active) in the assay with NCI-H522 lung; 23.3% with A549/ATCC NSCLC; 19.2% in the assay with 786-0 renal; -78.7% (active) with COLO 205 colon; 12.7% with DU-145 prostate; 49.9% with MALME-3M melanoma. Moreover, the growth in the assay on MDA-MB-231 breast is 30.4%; in the assay with RXF 393 renal it was 24%; with SF-268 CNS it was 46.9%; in the assay with SF-295 CNS it was 19.8%; with SF-539 CNS, -7.72% (active); with M14 melanoma, 12.5%.
As to `COc1ccc([C@H]2[C@H](O)C(=O)N2c2cc(OC)c(OC)c(OC)c2)cc1`, the growth with NCI-H23 lung was 12.6%; in the assay with NCI-H226 lung, 19.5%; with NCI-H322M lung it was 47.9%; in the assay on HOP-62 NSCLC it was 26.2%; with NCI-H460 lung, 3.39% (active); in the assay on HOP-92 NSCLC, -4.93% (active). In addition, the growth in the assay with NCI-H522 lung was -20.8% (active); in the assay on A549/ATCC NSCLC, 21.6%; with 786-0 renal it was 19.5%; with COLO 205 colon it was -74.6% (active); with DU-145 prostate, 17.8%; in the assay on MALME-3M melanoma, 59.9%. Moreover, the growth with MDA-MB-231 breast was 25%; in the assay with RXF 393 renal, 21.8%; with SF-268 CNS, 47.5%; in the assay on SF-295 CNS it was 14.1%; in the assay on SF-539 CNS, -20.3% (active); in the assay on M14 melanoma it was 10.3%.
Regarding `CC1OC(O[C@@H]2[C@H](O)C(CO)OC(O[C@H]3COC(O[C@H]4CC[C@]5(C)[C@H]6CC[C@]78OC[C@@]9(CC[C@](C)(C=O)C[C@H]97)C(=O)C[C@@]8(C)[C@]6(C)CC[C@H]5C4(C)C)[C@@H](O)[C@@H]3O)[C@H]2OC2OC[C@@H](O)[C@@H](O)[C@@H]2O)[C@@H](O)[C@@H](O)[C@H]1O` (stereo partly specified), the growth in the assay on NCI-H23 lung was 94.8%; in the assay on NCI-H226 lung, 82.7%; in the assay on NCI-H322M lung, 93.3%; in the assay on HOP-62 NSCLC, 75.2%; in the assay with NCI-H460 lung, 98.5%; with HOP-92 NSCLC it was 79.5%. The growth with NCI-H522 lung was 87.1%; in the assay with 786-0 renal it was 95.5%; in the assay with COLO 205 colon, 92.6%; in the assay with DU-145 prostate it was 108%; in the assay with MALME-3M melanoma it was 98.2%; with MDA-MB-231 breast, 79.7%. For the same compound, the growth in the assay on RXF 393 renal was 87.4%; in the assay with SF-268 CNS, 95.9%; with SF-295 CNS it was 89.9%; with SF-539 CNS it was 99.8%; in the assay on UACC-257 melanoma, 95.3%.
